Experimental data taken from PubChem BioAssay (NCATS).
Inconclusive results are not listed. Unless noted, calls come from the whole dose curve; as a rule, active = well fitted curve in either direction with a large enough effect (not every such curve was filed as active); inconclusive = small, poorly fitted or top-dose-only effect, or another doubt; inactive = flat fitted curve, though single readings scatter.

How the values were obtained:
[1] = AP1 Signaling Pathway (AID 357); settings: ME-180 AP-1-bla reporter, EGF-induced, beta-lactamase ratio, 5 h; at 17.2 µM (top of the series) unless noted;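 note: ME-180 reporter cells stimulated with EGF at its EC50 level; % is set by controls: 0 for no effect and ±100 for the full control effect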
Summary of the method: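 In this screen, ME-180 cells in Opti-MEM with 0.5% dialyzed FBS received EC50 EGF and compound titrations for 5 h. AP-1 reporter beta-lactamase was detected via CCF4 ratio, giving AC50 for positive and negative modulators.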

[2] = NFAT Signaling Pathway (AID 444); settings: Jurkat NFAT-bla M1, carbachol, beta-lactamase ratio, 5 h; at 17.2 µM (top of the series) unless noted;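 note: carbachol stimulus at about its EC50 of 1 µM final; % is set by controls: 0 for no effect and ±100 for the full control effect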
Summary of the method: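 Read-out: CCF4 FRET ratio (460 nm/530 nm) after 1 h RT dye loading, used for %activity and AC50 from titration series. Cells: Jurkat NFAT-β-lactamase/M1 line, treated with compound plus 1 uM carbachol for 5 h, 37 °C.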

[3] = Stat Signaling Pathway (AID 446); settings: ME-180 (cervical carcinoma) SIE beta-lactamase reporter, IL-6 stimulated, 5 h; at 17.2 µM (top of the series) unless noted;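 note: ME-180 cervical cancer cells given 40 pM IL-6 alongside compound; SIE-controlled beta-lactamase reporter measured as 460/530 nm FRET emission ratio; % is set by controls: 0 for no effect and ±100 for the full control effect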
Summary of the method: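 Emission at 460 and 530 nm (excitation 405 nm) reports SIE-controlled beta-lactamase in ME-180 cells. Cells received compound with 40 pM IL-6 for 5 hrs at 37 C; data scaled between 300 pM IL-6 and 125 nM JAK-inhibitor controls.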

[4] = target: Glucocorticoid receptor (Homo sapiens) (UniProt P04150); experiment: GR-GFP Redistribution (AID 450;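 active = compounds whose dose series gives a full or clear partial fitted curve of increased nuclear translocation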; note: potency is the fitted concentration of half-maximal effect)
Chain of Glucocorticoid receptor (Homo sapiens) (P04150 whole entry, looked up): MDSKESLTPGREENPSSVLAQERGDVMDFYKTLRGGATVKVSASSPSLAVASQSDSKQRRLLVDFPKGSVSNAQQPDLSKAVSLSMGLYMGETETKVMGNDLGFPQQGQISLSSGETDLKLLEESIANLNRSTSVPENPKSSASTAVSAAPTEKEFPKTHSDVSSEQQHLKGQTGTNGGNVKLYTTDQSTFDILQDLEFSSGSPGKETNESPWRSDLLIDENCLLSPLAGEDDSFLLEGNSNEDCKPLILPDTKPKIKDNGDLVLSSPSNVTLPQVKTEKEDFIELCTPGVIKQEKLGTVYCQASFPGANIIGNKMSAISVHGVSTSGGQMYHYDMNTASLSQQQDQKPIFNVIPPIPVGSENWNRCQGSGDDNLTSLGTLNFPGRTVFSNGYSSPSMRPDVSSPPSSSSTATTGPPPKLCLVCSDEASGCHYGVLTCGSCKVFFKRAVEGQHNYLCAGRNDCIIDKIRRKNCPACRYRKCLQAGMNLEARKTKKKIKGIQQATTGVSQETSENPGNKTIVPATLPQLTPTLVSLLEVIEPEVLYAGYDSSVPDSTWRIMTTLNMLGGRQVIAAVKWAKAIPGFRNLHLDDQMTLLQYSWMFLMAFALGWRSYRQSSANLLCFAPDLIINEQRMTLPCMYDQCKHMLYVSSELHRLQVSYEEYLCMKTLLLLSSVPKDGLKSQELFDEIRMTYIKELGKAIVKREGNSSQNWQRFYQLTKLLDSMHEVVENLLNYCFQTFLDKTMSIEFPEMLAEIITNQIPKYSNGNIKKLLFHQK

Cc1c(O)c(CN2CCCC(C)C2)cc2c3c(c(=O)oc12)CCC3 (stereo not given)
inactive: activity change, negative = inhibition [1] 13.2% | activity change, negative = inhibition [2] -10.5% | activity, negative = inhibition [3] 6.92% | Potency [4] > 20.6 µM

Cc1ccc(-c2nnc(-c3cccc(Br)c3)o2)cc1
inactive: activity change, negative = inhibition [1] 14.2% | activity change, negative = inhibition [2] -11.6% | activity, negative = inhibition [3] 12.4% | Potency [4] > 20.6 µM

O=C(O)C1CC(=O)n2c(nc3ccccc32)S1 (stereo not given)
inactive: activity change, negative = inhibition [1] -9.56% | activity change, negative = inhibition [2] -10.4% | activity, negative = inhibition [3] 6.25% | Potency [4] > 20.6 µM

CCOC(=O)C1Cc2c([nH]c3ccccc23)C(C)N1 (stereo not given)
inactive: activity change, negative = inhibition [1] -10.7% | activity change, negative = inhibition [2] 2.1% | activity, negative = inhibition [3] -9.52% | Potency [4] > 20.6 µM

COc1ccc(OC)c(C2C(C(=O)c3sc(C)nc3C)=C(O)C(=O)N2CCN2CCOCC2)c1 (stereo not given)
inactive: activity change, negative = inhibition [1] 4.44% | activity change, negative = inhibition [2] 16.6% | activity, negative = inhibition [3] -1.07% | Potency [4] > 20.6 µM

O=C1C(=O)N(CCN2CCOCC2)C(c2ccccn2)/C1=C(/O)c1ccccc1 (stereo not given)
inactive: activity change, negative = inhibition [1] -4.12% | activity change, negative = inhibition [2] 3.29% | activity, negative = inhibition [3] -1.75% | Potency [4] > 20.6 µM

Cc1ccc(N(CC(O)CN2CCCC2)S(=O)(=O)c2ccc(C)cc2)cc1 (stereo not given)
inactive: activity change, negative = inhibition [1] 0.0608% | activity change, negative = inhibition [2] -19.4% | activity, negative = inhibition [3] 11.3% | Potency [4] > 20.6 µM

CCNc1nc(Oc2ccccc2)nc(OC(C)C(=O)OCC)n1 (stereo not given)
inactive: activity change, negative = inhibition [1] -1.07% | activity change, negative = inhibition [2] 6.54% | activity, negative = inhibition [3] 1.47% | Potency [4] > 20.6 µM

COc1ccc(NC2CC(=O)N(C)C2=O)cc1 (stereo not given)
inactive: activity change, negative = inhibition [1] 9.53% | activity change, negative = inhibition [2] -9.34% | activity, negative = inhibition [3] 11.9% | Potency [4] > 20.6 µM

Cn1c(/C(C#N)=C/Nc2ccccn2)nc2ccccc21
inactive: activity change, negative = inhibition [1] -8.79% | activity change, negative = inhibition [2] -5.83% | activity, negative = inhibition [3] 8.51% | Potency [4] > 20.6 µM

C1CNCCNCCNCCN1
inactive: activity change, negative = inhibition [1] -9.33% | activity change, negative = inhibition [2] 6.5% | activity, negative = inhibition [3] -0.788% | Potency [4] > 20.6 µM

Cn1c(=O)[nH]c(=O)c2c1nc(N1CCN(c3cccc(Cl)c3)CC1)n2CCCc1ccccc1
inactive: activity change, negative = inhibition [1] 26.9% | activity change, negative = inhibition [2] -11.9% | activity, negative = inhibition [3] 6.95% | Potency [4] > 20.6 µM

Cn1c(=O)[nH]c(=O)c2c1nc(Br)n2CCSc1ncccn1
inactive: activity change, negative = inhibition [1] 5.72% | activity change, negative = inhibition [2] -10.8% | activity, negative = inhibition [3] 4.76% | Potency [4] > 20.6 µM

CCCCc1c(C)nn(-c2nnc3c4ccccc4n(C)c3n2)c1C
inactive: activity change, negative = inhibition [1] -21.4% | activity change, negative = inhibition [2] -28.4% | activity, negative = inhibition [3] -8.34% | Potency [4] > 20.6 µM

COc1ccc(OC)c(C2NC(=O)c3sc(=S)n(-c4ccccc4)c3N2)c1 (stereo not given)
inactive: activity change, negative = inhibition [1] -13.3% | activity change, negative = inhibition [2] -12.2% | activity, negative = inhibition [3] -13.8% | Potency [4] > 20.6 µM

Cc1cccn2c(=O)c3cc(C#N)c(=N)n(Cc4ccncc4)c3nc12
inactive: activity change, negative = inhibition [1] 6.9% | activity change, negative = inhibition [2] -26.5% | activity, negative = inhibition [3] -5.05% | Potency [4] > 20.6 µM

CC(C)CC(C(=O)O)C(C)CC(=O)Nc1ccn(-c2ccccc2)n1 (stereo not given)
inactive: activity change, negative = inhibition [1] -9.05% | activity change, negative = inhibition [2] 6.76% | activity, negative = inhibition [3] 7.28% | Potency [4] > 20.6 µM

CSc1nc(O)c(Cc2ccccc2)c(=O)[nH]1
inactive: activity change, negative = inhibition [1] -12.8% | activity change, negative = inhibition [2] 14.1% | activity, negative = inhibition [3] 0.301% | Potency [4] > 20.6 µM

O=C(Nc1nnc(SCc2ccccc2F)s1)c1ccco1
inactive: activity change, negative = inhibition [1] -5.32% | activity change, negative = inhibition [2] 11.2% | activity, negative = inhibition [3] -4.78% | Potency [4] > 20.6 µM

CCOc1ccc2c(c1)n([O-])c1c([n+]2=O)CCCC1
inactive: activity change, negative = inhibition [1] 9.01% | activity change, negative = inhibition [2] -13% | activity, negative = inhibition [3] 1.7% | Potency [4] > 20.6 µM

COC(=O)c1ccc(OC(=O)c2ccc(OC)c(OC)c2)c(OC)c1
inactive: activity change, negative = inhibition [1] -0.243% | activity change, negative = inhibition [2] -10.5% | activity, negative = inhibition [3] -2.16% | Potency [4] > 20.6 µM

c1ccc(-c2nnc(OCCN3CCOCC3)c3ccccc23)cc1
inactive: activity change, negative = inhibition [1] -8.82% | activity change, negative = inhibition [2] 5.5% | activity, negative = inhibition [3] 5.26% | Potency [4] > 20.6 µM

COc1cccc(OC)c1C(=O)N1CCN(S(=O)(=O)c2ccc(C)cc2)CC1
inactive: activity change, negative = inhibition [1] -12.3% | activity change, negative = inhibition [2] -1.17% | activity, negative = inhibition [3] 6.68% | Potency [4] > 20.6 µM

COC(=O)C(NC(=O)c1ccccc1)(Nc1nc(C)cs1)C(F)(F)F (stereo not given)
inactive: activity change, negative = inhibition [1] 20% | activity change, negative = inhibition [2] 6.46% | activity, negative = inhibition [3] -6.57% | Potency [4] > 20.6 µM

Cc1cc(=O)oc(C)c1C(=O)N1CCN(C)CC1
inactive: activity change, negative = inhibition [1] 5.91% | activity change, negative = inhibition [2] 17.3% | activity, negative = inhibition [3] 5.89% | Potency [4] > 20.6 µM
